Screening results from PubChem.
This is a sample that favours compounds with a hit; in the whole collection about 11% have one here.
Pf growth 48h = inhibits P. falciparum growth in the first generation, 48 h; P. falciparum luciferase growth in erythrocytes, 48 h; Potency, µM (doses to about 28.7 µM), for inactives: at the highest dose activity change, negative = inhibition, most hits filed as inhibitors; 5.9% of 310,000 active; AID 504832; also: % is scaled to controls: 0 for no effect and ±100 for the full control effect
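Luciferase-expressing parasites in RBCs, 2% Hct / 0.1% parasitemia final; RPMI 1640 + 0.5% Albumax; 37 C, 5% CO2, one generation; luminescence read-out, lower signal = inhibition.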
Vaccinia Venus = vaccinia inhibition (Venus reporter). Vaccinia virus Venus reporter expression, fluorescence. Potency, µM (highest dose often 36.5 µM), for inactives: at the highest dose activity change, negative = inhibition, most hits filed as inhibitors. 0.46% of 330,000 active; calls by dose curve; tested in A549 cells; also: % is scaled to controls: 0 for no effect and ±100 for the full control effect; nearly all actives have a fitted effect of over 30% in size
HCV inh = HCV inhibition | AID 651820 | Potency, µM (doses to about 41.8 µM), without a hit: at the top dose activity change, negative = inhibition, hits mostly inhibitors | 3.4% of 340,000 active | Huh7.5.1 HCVcc-Cre infection, luciferase reporter, 44 h; also: % is scaled to controls: 0 for no effect and ±100 for the full control effect
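Seed cells (1,000/well) for 4 h; treat with compound and infect with HCVcc-Cre, moi about 0.5. Incubate 44 h, then detect luciferase activity.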
NS1 inh = inhibitors of influenza NS1 protein function. Potency, µM (doses to about 46.1 µM), for the others: at the top dose activity, positive = more growth. 0.4% of 270,000 active. AID 2326; calls by dose curve; also: actives are rising curves; nearly all actives have a fitted effect of over 50% in size
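Recovery from NS1-induced slow growth read by OD600 in budding yeast switched to galactose assay medium (pH 6.0, -URA) at 1:100 dilution. Compound 23 nl per well; the matching strain lacking NS1 serves as control.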
VACV mCherry inh = inhibitors of vaccinia virus infection (mCherry reporter signal) | Vaccinia virus mCherry reporter infection, fluorescence | Potency, µM (highest dose often 36.5 µM), for inactives: top-dose activity change, negative = inhibition, most hits filed as inhibitors | 0.63% of 310,000 active | AID 720579; calls by dose curve; tested in A549 cells; also: % is scaled to controls: 0 for no effect and ±100 for the full control effect; nearly all actives have a fitted effect of over 35% in size
Pf growth 96h = P. falciparum growth inhibition at 96 hours; 6.9% of 320,000 active; Potency, µM (doses to about 28.7 µM), for the others: at the highest dose activity change, negative = inhibition, actives largely listed as inhibitors; P. falciparum luciferase reporter growth, 96 h; also: % is scaled to controls: 0 for no effect and ±100 for the full control effect
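Compounds incubated with erythrocytes infected by luciferase-expressing P. falciparum (2% hematocrit, 0.05% parasitemia final) for 96 hours, 37 C in 5% CO2. Growth inhibition scored as decreased luciferase luminescence.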
* hit, by the source's call; i = inactive; ? = inconclusive; · = no result shown; [ ] = dose if it differs, or a comment. Unless noted, calls follow the shape of the dose curve; as a rule, active = well fitted inhibition curve with a large enough effect; inconclusive = small, poorly fitted or top-dose-only effect, or another doubt; inactive = no such curve, though single readings can be large or run the other way. Potency is read from the fitted curve at half-maximal effect.

SMILES	Pf growth 48h	Vaccinia Venus	HCV inh	NS1 inh	VACV mCherry inh	Pf growth 96h
CCCCNC(=O)C1C2C=CC3(CN(Cc4ccc(C)cc4)C(=O)C13)O2 (configuration not stated)	1%	·	20%	0%	·	10µM*
CCc1ccc2[nH]cc(C(=O)OCCOC)c(=O)c2c1	1.5µM*	-7%	17%	0%	-13%	10µM*
COc1ccc(-c2c(C)nn3c(N)c(-c4ccccc4)cnc23)cc1OC	?	·	13µM*	-8%	·	-12%
CCOc1cc(C2NC(=O)c3ccccc3O2)ccc1OC(C)C (configuration not stated)	6%	·	-5%	17%	·	?
COc1ccc(S(=O)(=O)NNC(=O)C2CC(c3cccnc3)=NO2)cc1 (configuration not stated)	7%	-8%	4%	·	-3%	88%
COC(=O)[C@@]1(Cc2ccc(OC)cc2)[C@H]2c3cc(C(=O)N(C)C)n(CCc4ccc(OC)c(Br)c4)c3C[C@H]2CN1C(=O)c1ccccc1	2.1µM*	·	6%[8.37 µM]	?	·	2.1µM*
CCOc1ccc2nc(N/C(N)=N/C(=S)Nc3ccc(C)c(C)c3)nc(C)c2c1	6.6µM*	-9%	-19%	6%	-23%	6.6µM*
COc1ccc(-c2n[nH]c(C)c2-c2cnn(-c3ccccc3)c2)c(O)c1	-16%	·	-22%	-26%	·	i
O=C(c1cc([N+](=O)[O-])ccc1N1CCOCC1)N1CCCCC1	10%	-8%	7%	13%	-17%	11%
O=C(NNC(=O)c1cc(OCC(F)(F)F)ccc1OCC(F)(F)F)c1cccc(C(F)(F)F)c1	15µM*	-28%	?	-17%	·	?
CCn1c(CNC(=O)COC)nc2ccccc21	9%	-3%	11%	10%	i	16%
Cc1cc(C)n(-c2nc(SCCN(C)C)c3c4c(sc3n2)COC(C)(C)C4)n1	1.9µM*	·	7.9µM*	6%	·	1.5µM*
Cc1ccc(NC(=S)N(CCCN2CCCC2)Cc2cccn2Cc2ccc(Cl)cc2)cc1C	?	-13%	?	·	?	37%
Cc1cc(N2C(=O)c3ccc(C(=O)Nc4ccccc4O)cc3C2=O)no1	?	-11%	4%	3%	i	-27%
CC1CCCCN1C(=O)CSc1nc2cc3c(cc2c(=O)n1Cc1ccc2c(c1)OCO2)OCO3 (configuration not stated)	?	·	?	-9%	·	4.1µM*
CC(C)(c1ccccc1)c1ccc(OCCCNCCO)cc1	·	-28%	?	-2%	?	2.1µM*
O=C(C1CCC(CNS(=O)(=O)c2ccc(Br)s2)CC1)N1CCN(c2ccccc2)CC1 (configuration not stated)	·	-13%	·	·	-16%	·
Cc1ccc2nc(N3CCN(S(=O)(=O)c4ccc5c(c4)OCCO5)CC3)c(C#N)cc2c1	-15%	·	14µM*	28%	·	-16%
Cc1ccc(S(=O)(=O)N2CCC(C(=O)N3CCC[C@H]3C(=O)NCc3ccco3)CC2)cc1	12µM*	-3%	-4%	3%	-11%	13µM*
Cc1ccc2oc(=O)c3cnn(CC(=O)NC4CCN(Cc5ccccc5)CC4)c3c2c1	·	7%	-14%	-2%	i	2.3µM*
O=C(Nc1nc2ccc(Cl)cc2s1)C1CC1	·	·	8.9µM*	·	·	·
Cc1ccc(C(=O)Nc2ccccn2)cc1S(=O)(=O)N1CCOCC1	22%	-15%	10%	·	-19%	0%
O=C(NCC1CCCO1)C(c1ccc(F)cc1)N(CC1CCCO1)C(=O)c1ccc(-c2ccccc2)[nH]1 (configuration not stated)	2.1µM*	·	9%	-8%	·	26%
NC(=O)C1CC12c1ccccc1-c1ccccc12 (configuration not stated)	7%	-12%	7%	-4%	-12%	2%
COc1ccc(Br)cc1C(=O)Nc1ccc(N2CCN(S(C)(=O)=O)CC2)cc1	?	-18%	-26%	6%	-8%	·
SMILES	Pf growth 48h	Vaccinia Venus	HCV inh	NS1 inh	VACV mCherry inh	Pf growth 96h
Cc1cnc(CNc2nc(-c3ccc(C(=O)N(C)C)cc3)nc3ccccc23)cn1	·	2%	·	·	-1%	·
COc1ccc(CNC(=O)C/C(C)=N/NC(=O)c2ccc([N+](=O)[O-])cc2Cl)cc1	8%	-7%	8%	·	-1%	-25%
O=C(NCCCn1ccnc1)c1nn2c(C(F)(F)F)cc(-c3ccc(Br)cc3)nc2c1Cl	1.5µM*	?	?	?	?	2.9µM*
COc1cc2nc(Nc3cccc(C)c3)nc(N)c2cc1OC	·	-7%	·	·	-13%	·
C/C(=N/OC(=O)C1CC1)c1cc(-c2ccc(Cl)cc2)no1	325%	·	?	-2%	·	203%
CC(C)(C)c1ccc(Oc2cccc(C3CC(=O)C(C4NCCc5ccccc54)C(=O)C3n3cncn3)c2)cc1 (configuration not stated)	1.2µM*	-7%	-2%	19%	-12%	14%
CCOc1ccc(CCNC(=O)c2cc(=O)[nH]c3ccc(S(=O)(=O)N(CC)CC)cc23)cc1OCC	15µM*	-4%	?	1%	-1%	?
CCOC(=O)C1CCN(C(=O)Nc2ccc3c(c2)nc(C)n3C)CC1	348%	-5%	8%	-21%	-7%	?
COc1cc(CC(=O)O)c([N+](=O)[O-])cc1OC	2%	-6%	-5%	7%	-8%	26%
CN(CCN1CCc2ccccc2C1)Cc1nc(Cc2ccccc2F)no1	?	1%	-8%	1%	0%	10µM*
CCOc1ccccc1C(=O)NC1CCNCC1	0%	·	4%	13%	·	13µM*
O=C(NC[C@H]1CCCO1)c1cccc2c1C(=O)c1ccc(-c3ccc(F)cc3OCc3ccccc3)cc1S2(=O)=O	·	?	10µM*	·	?	·
CCN(CC)CCNC(=O)COc1ccc(Cl)cc1Cl	15%	-14%	-23%	-3%	i	158%
O=C(Nc1ccc(F)cc1)Nc1ccc(NC(=O)c2ccccc2O)cc1	12µM*	-8%	-75%	8%	i	0%
CC(=O)N1CCOc2cc(S(=O)(=O)Nc3cccc(C(F)(F)F)c3)c(Cl)cc21	13µM*	-21%	·	·	-26%	?
N/C(Cc1cccs1)=N\OC(=O)COc1ccc(Br)cc1	16%	0%	0%	-52%	2%	·
Cc1csc(CN(C)C(=O)C2CCC(=O)N(CCCc3ccccc3)C2)n1 (configuration not stated)	4%	-13%[7.34 µM]	20%	3%	0%[7.34 µM]	?
CCC(=O)Nc1nnc(CSCc2ccc(F)cc2)s1	·	-1%	?	-9%	·	0.93µM*
CCOC(=O)C1CCCN(c2c(NCC3CCCO3)c(=O)c2=O)C1 (configuration not stated)	·	-22%	23%	-4%	i	-18%
O=C(Nc1ccc(Cl)cc1)N1CCN(c2ccc3nnc(-c4ccc(F)cc4)n3n2)CC1	9.3µM*	11µM*	?	-11%	?	?
Cc1cccc(C(=O)NNC(=S)NC(=O)c2cccs2)c1	-4%	?	-9%	-119%	?	12µM*
